From PubChem BioAssay (NCATS)
“And” between values parts separate entries of the source, which are not always exact repeats. Equal values may be shown once. Results filed as inconclusive are left out. The source made the active and inactive calls. Calls come from the whole dose curve; as a rule, active = well fitted curve in the direction sought with a large enough effect; inconclusive = small, poorly fitted or top-dose-only effect, or another doubt; inactive = no such curve, though single readings can be large; an effect the other way counts as inactive or inconclusive.

Tests used:
[1] = Drug repurposing screens with cells derived from glioblastoma tumor samples (AID 1345199); conditions: GBM patient neurospheres viability, ATP luminescence, 48 h; note: nearly all actives have a fitted effect of over 40% in size; note: potency is the fitted concentration of half-maximal effect
Procedure, shortened: (§1)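 Primary testing used CD133+ neurospheres from four GBM patients, seven concentrations, 48 h exposure and ATP-based viability; confirmation added three slower-growing patient lines.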

[2] = system: Tov-21-G; test: Primary qHTS to identify gynecologic anti-cancer compounds using libraries of approved drugs and bioactive compounds (AID 1345084); conditions: Gynecologic cancer cell panel viability, ATPlite luminescence, 48 h; series mostly up to 57.5 µM; note: nearly all actives have a fitted effect of over 55% in size
Procedure, shortened: (§2)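 Cells, 1,000 per well, were allowed to settle for 16 h at 37 C before compound addition. Five concentrations were tested for 48 h, and viability was read by ATPlite luminescence after 15 min at room temperature.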

[3] = system: Tov112D; test: as above; conditions: Gynecologic cancer cell panel viability, ATPlite luminescence, 48 h; series mostly up to 57.5 µM
Procedure, shortened: as §2

[4] = system: astro; test: Drug repurposing screens with cells derived from glioblastoma tumor samples (AID 1345199); conditions: viability, ATP luminescence, 48 h; series mostly up to 45.9 µM; note: nearly all actives have a fitted effect of over 40% in size; note: potency is the fitted concentration of half-maximal effect
Procedure, shortened: as §1

[5] = at 45.9 µM (top of the series), tumour line B
[6] = at 45.9 µM (top of the series), tumour line D
[7] = at 46 µM (top of the series), tumour line A
[8] = at 46.1 µM (top of the series), tumour line C
[9] = at 20 µM (top of the series), tumour line C
[10] = at 21.2 µM (top of the series), tumour line B
[11] = at 21.2 µM (top of the series), tumour line D
[12] = at 21.3 µM (top of the series), tumour line A
% is set by controls: 0 for no effect and ±100 for the full control effect.

O=C(Nc1ccc(Cl)c(Cl)c1)C1CC1
active: Potency ([1]; tumour line C) 23.1 µM

O=C(O)CNC(=O)c1ccccc1
inactive: Potency [2] | Potency [3] | activity, negative = cell killing [1, 5] -9.91% | activity, negative = cell killing [1, 6] -0.469% | activity, negative = cell killing [1, 7] 3.77% | activity, negative = cell killing [1, 8] -1.09% | Potency [4]

Nc1nc2ncc(CNc3ccc(C(=O)N[C@@H](CCC(=O)O)C(=O)O)cc3)nc2c(=O)[nH]1
inactive: Potency [2] | Potency [3] | activity, negative = cell killing [1, 5] -3.4% | activity, negative = cell killing [1, 6] 4.54% | activity, negative = cell killing [1, 7] -10.5% | activity, negative = cell killing [1, 8] -9.36% | Potency [4]

Oc1cc(O)c2c(c1)O[C@H](c1ccc(O)c(O)c1)[C@H](O)C2
inactive: Potency [2] | Potency [3] | activity, negative = cell killing [1, 5] -5.02% | activity, negative = cell killing [1, 6] -9.16% | activity, negative = cell killing [1, 7] -28.5% | activity, negative = cell killing [1, 8] -2.43% | Potency [4]

NC(=O)CC[C@@H]1NC(=O)[C@H](Cc2ccccc2)NC(=O)[C@H](Cc2ccc(O)cc2)NC(=O)CCSSC[C@@H](C(=O)N2CCC[C@H]2C(=O)N[C@@H](CCCN=C(N)N)C(=O)NCC(N)=O)NC(=O)[C@H](CC(N)=O)NC1=O
inactive: Potency [2] | Potency [3] | activity, negative = cell killing [1, 5] -2.8% and 1.21% | activity, negative = cell killing [1, 6] -7.07% and -4.13% | activity, negative = cell killing [1, 7] -24.9% and -29% | activity, negative = cell killing [1, 8] -17.6% and 1.07% | Potency [4]

C[C@H](CCC(=O)O)[C@H]1CC[C@H]2[C@@H]3C(=O)C[C@@H]4CC(=O)CC[C@]4(C)[C@H]3CC(=O)[C@]12C
inactive: Potency [2] | Potency [3] | activity, negative = cell killing [1, 5] -0.788% | activity, negative = cell killing [1, 6] -14.6% | activity, negative = cell killing [1, 7] -2.78% | activity, negative = cell killing [1, 8] 3.71% | Potency [4]

CCCN1CCCC[C@H]1C(=O)Nc1c(C)cccc1C
inactive: Potency [2] | Potency [3] | activity, negative = cell killing [1, 5] -11.5% | activity, negative = cell killing [1, 6] -25.5% | activity, negative = cell killing [1, 8] -6.18% | Potency [4]
active: Potency ([1]; tumour line A) 35.5 µM

O=C1OC2(c3ccc(O)cc3Oc3cc(O)ccc32)c2ccccc21
inactive: Potency [2] | Potency [3] | activity, negative = cell killing [1, 5] -8.7% and -8.22% | activity, negative = cell killing [1, 6] -3.66% and -8.86% | activity, negative = cell killing [1, 7] -6.74% | activity, negative = cell killing [1, 8] 11.7% and -10.7% | Potency [4]

CC1(C)O[C@@H]2[C@@H](CO[C@@]3(COS(N)(=O)=O)OC(C)(C)O[C@@H]23)O1
inactive: Potency [2] | Potency [3] | activity, negative = cell killing [1, 5] 2.05% | activity, negative = cell killing [1, 6] -22.3% | activity, negative = cell killing [1, 7] -14.9% | activity, negative = cell killing [1, 8] -2.36% | Potency [4]

CN=C(NC#N)NCCSCc1csc(N=C(N)N)n1
inactive: Potency [2] | Potency [3] | activity, negative = cell killing [1, 5] -9.85% | activity, negative = cell killing [1, 6] 14.9% | activity, negative = cell killing [1, 7] -18.5% | activity, negative = cell killing [1, 8] -6.9% | Potency [4]

Cc1c(C(C)C)c(=O)n(-c2ccccc2)n1C
inactive: Potency [2] | Potency [3] | activity, negative = cell killing [1, 5] -4.08% | activity, negative = cell killing [1, 6] -9.96% | activity, negative = cell killing [1, 7] -22.1% | activity, negative = cell killing [1, 8] -13.8% | Potency [4]

Cc1c(C(N)=O)cc([N+](=O)[O-])cc1[N+](=O)[O-]
inactive: Potency [2] | Potency [3] | activity, negative = cell killing [1, 5] -3.44% | activity, negative = cell killing [1, 6] -20.3% | activity, negative = cell killing [1, 7] -15.4% | activity, negative = cell killing [1, 8] 1.23% | Potency [4]

Cc1ccnc(NS(=O)(=O)c2ccc(N)cc2)n1
inactive: Potency [2] | Potency [3] | activity, negative = cell killing [1, 9] -10.2% | activity, negative = cell killing [1, 10] -5.77% | activity, negative = cell killing [1, 11] -5.49% | activity, negative = cell killing [1, 12] -16.8% | Potency [4]

COC(=O)[C@@H]1CC2=CC(=O)CC[C@]2(C)[C@@]23O[C@@H]2C[C@@]2(C)[C@@H](CC[C@@]24CCC(=O)O4)[C@H]13
inactive: Potency [2] | Potency [3] | activity, negative = cell killing [1, 5] -3.02% | activity, negative = cell killing [1, 6] -20% | activity, negative = cell killing [1, 7] -25% | activity, negative = cell killing [1, 8] -18.4% | Potency [4]

CC(=O)OCC(=O)NCCCOc1cccc(CN2CCCCC2)c1
inactive: Potency [2] | Potency [3] | activity, negative = cell killing [1, 5] 0.906% and -1.58% | activity, negative = cell killing [1, 6] -12.4% and -6.14% | activity, negative = cell killing [1, 7] -17.5% | activity, negative = cell killing [1, 8] -13.4% and 4.52% | Potency [4]

CC(=O)Nc1c(I)cc(I)c(C(=O)O)c1I
inactive: Potency [2] | Potency [3] | activity, negative = cell killing [1, 5] -18.2% | activity, negative = cell killing [1, 6] -1.85% | activity, negative = cell killing [1, 7] -31.3% | activity, negative = cell killing [1, 8] 23.7% | Potency [4]

NCCc1ccn[nH]1
inactive: Potency [2] | Potency [3] | activity, negative = cell killing [1, 9] -4.24% | activity, negative = cell killing [1, 10] -2.24% | activity, negative = cell killing [1, 11] 2.99% | activity, negative = cell killing [1, 12] -21.3% | Potency [4]

NC(CS)C(=O)O (configuration not stated)
inactive: Potency [2] | Potency [3] | activity, negative = cell killing [1, 5] -9.5% | activity, negative = cell killing [1, 6] -0.348% | activity, negative = cell killing [1, 7] -20.7% | activity, negative = cell killing [1, 8] -17% | Potency [4]

CCC(C(=O)OCCN(CC)CC)c1ccccc1 (configuration not stated)
inactive: Potency [2] | Potency [3] | activity, negative = cell killing [1, 5] -10.7% | activity, negative = cell killing [1, 6] 13.4% | activity, negative = cell killing [1, 7] -28.5% | activity, negative = cell killing [1, 8] 0.404% | Potency [4]
